PubChem BioAssay (Tox21)
Unmarked numbers belong to inactive results. Inconclusive results are not listed. Entries that show only a call come without a potency. Active and inactive are the calls of the source. The call rests on the fitted dose curve.

What follows are compounds tested against Acetylcholinesterase (Homo sapiens) (UniProt P22303) (assay: Acetylcholinesterase (AChE) small molecule antagonists: colormetric cell-based qHTS assay (AID 1347395; further: nearly all actives have a fitted effect of over 30% in size)). Conditions: SH-SY5Y cells AChE activity, colorimetric (Ellman); series mostly up to 115 µM.
Sequence of Acetylcholinesterase (Homo sapiens) (P22303 whole entry, looked up): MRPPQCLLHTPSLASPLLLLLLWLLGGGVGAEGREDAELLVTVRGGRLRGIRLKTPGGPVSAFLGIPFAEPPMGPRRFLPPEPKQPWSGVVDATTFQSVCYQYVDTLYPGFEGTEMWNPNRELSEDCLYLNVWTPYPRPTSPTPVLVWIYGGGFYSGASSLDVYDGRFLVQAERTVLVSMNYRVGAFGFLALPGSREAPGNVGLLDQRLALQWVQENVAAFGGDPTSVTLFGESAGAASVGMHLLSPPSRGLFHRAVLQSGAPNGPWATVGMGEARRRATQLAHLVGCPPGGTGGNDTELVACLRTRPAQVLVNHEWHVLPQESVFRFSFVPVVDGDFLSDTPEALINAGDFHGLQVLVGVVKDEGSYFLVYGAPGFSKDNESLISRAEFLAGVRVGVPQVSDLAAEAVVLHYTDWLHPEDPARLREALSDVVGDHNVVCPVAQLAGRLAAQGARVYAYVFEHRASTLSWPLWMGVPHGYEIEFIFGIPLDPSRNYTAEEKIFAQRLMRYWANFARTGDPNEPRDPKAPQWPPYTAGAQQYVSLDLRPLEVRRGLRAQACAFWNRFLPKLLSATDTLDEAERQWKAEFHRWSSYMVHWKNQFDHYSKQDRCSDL
Summary of the method: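 SH-SY5Y cells, plated overnight at 37 C, were exposed to compounds for 30 min at 37 C and 5% CO2. Acetylthiocholine plus DTNB was then added, and thiocholine from endogenous AChE was quantified colorimetrically after 90 min at 37 C.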

SMILES | Potency | outcome | activity, negative = inhibition
CNc1ccc([N+](=O)[O-])cc1 | inactive |  | 
CC(C)=CCO | inactive |  | 
C#CCN[C@@H]1CCc2ccccc21 |  | inactive | 
CN1CCCN(C(c2ccccc2)c2ccc(Cl)cc2)CC1 (stereo not given) | inactive |  | 
Nc1ccc(O)c(N)c1 | inactive |  | 
CN(C)CCN(C)CCN(C)C | inactive |  | 
CN(C)C(=O)NC1(c2ccccc2)CCN(CCC[C@]2(c3ccc(Cl)c(Cl)c3)CCCN(C(=O)c3ccccc3)C2)CC1 |  |  | -4.11% [at 23.6 µM]
C=C(C#N)C(=O)OCC | inactive |  | 
CC(=O)c1ccc(C(C)=O)cc1 | inactive |  | 
C#CC(C)N(C)C(=O)Nc1ccc(Cl)cc1 (stereo not given) | inactive |  | 
CN1N=C(C(N)=O)CCC1=O | inactive |  | 
OCCOCC#CCOCCO | inactive |  | 
CC(C)n1nc(-c2cc3cc(O)ccc3[nH]2)c2c(N)ncnc21 | inactive |  | 
CCn1cc(C(=O)O)c(=O)c2cc3c(cc21)OCO3 | inactive |  | 
C=CC(C)CCC=C(C)C (stereo not given) | inactive |  | 
CC(=O)CCCCn1c(=O)c2c(ncn2C)n(C)c1=O | inactive |  | 
O=C1c2ccccc2C(=O)N1CO | inactive |  | 
O=c1[nH]c2cc(C(F)(F)F)c(N3CCOCC3)cc2n(CP(=O)(O)O)c1=O | inactive |  | 
O=C1O[C@@H]2[C@@H](O)[C@H](O)O[C@@H]2[C@H]1O | inactive |  | 
CCCc1nc2c(C)cc(-c3nc4ccccc4n3C)cc2n1Cc1ccc(-c2ccccc2C(=O)O)cc1 | inactive |  | 

SMILES | Potency | outcome | activity, negative = inhibition
OCCN1CCNCC1 | inactive |  | 
C[C@]12CC[C@@H]3c4ccc(O)cc4CC[C@H]3[C@@H]1C[C@@H](O)[C@@H]2O | inactive |  | 
OCCOCCOCCO | inactive |  | 
CN(C)c1ccc(O)c2c1C[C@H]1C[C@H]3[C@H](N(C)C)C(=O)C(C(N)=O)=C(O)[C@@]3(O)C(=O)C1=C2O | inactive |  | 
CCCCC(C=O)CC (stereo not given) | inactive |  | 
CCc1nn(C2CCCCC2)c2cc(C3(C#N)CCC(C(=O)O)CC3)ccc12 (stereo not given) | inactive |  | 
CCCc1c(OCCCCc2nn[nH]n2)ccc(C(C)=O)c1O | inactive |  | 
C=C(C)C(=O)OCCCCCCOC(=O)C(=C)C | inactive |  | 
Nc1cc(S(=O)(=O)O)cc2cc(S(=O)(=O)O)cc(O)c12 | inactive |  | 
O=c1cc[nH]c(=S)[nH]1 | inactive |  | 
CCN1CCN(C(=O)N[C@@H](C(=O)N[C@@H]2C(=O)N3[C@@H]2SC(C)(C)[C@H]3C(=O)O)c2ccccc2)C(=O)C1=O | inactive |  | 
O=C(O)CCC(=O)C(=O)O | inactive |  | 
CC(C)=NNC(N)=S | inactive |  | 
CC(C)[C@@H]1CC[C@@H](C)CC1=O | inactive |  | 
CCCCN(CCC(=O)OCC)C(C)=O | inactive |  | 
CCn1cc(C(=O)O)c(=O)c2cc(F)c(N3CCN(C)CC3)cc21 |  |  | 2.04% [at 23.6 µM]
CC(C)c1ccc2cc(C(C)C)ccc2c1 | inactive |  | 
CCCCC(CC)COP(=O)(O)OCC(CC)CCCC (stereo not given) | inactive |  | 
O=[N+]([O-])c1ccc2nc[nH]c2c1 | inactive |  | 
CCCCCCCCCCCCCCC | inactive |  | 

The compounds below were run against Acetylcholinesterase (Homo sapiens) (UniProt P22303) (assay: Acetylcholinesterase (AChE) small molecule antagonists: enzyme-based qHTS assay (AID 1347397; further: nearly all actives have a fitted effect of over 55% in size)). Conditions: Potency: AChE enzyme activity inhibition; outcome: AChE enzyme activity inhibition; series mostly up to 115 µM.
Summary of the method: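 Absorbance-based detection of thiocholine with DTNB served as the read-out. Recombinant human AChE was exposed to compound for 30 min at RT before a 10 min RT incubation with acetylthiocholine.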

SMILES | Potency | outcome | activity change, negative = inhibition
CNc1ccc([N+](=O)[O-])cc1 | inactive |  | 
CC(C)=CCO | inactive |  | 
C#CCN[C@@H]1CCc2ccccc21 |  | inactive | 
CN1CCCN(C(c2ccccc2)c2ccc(Cl)cc2)CC1 (stereo not given) | inactive |  | 
Nc1ccc(O)c(N)c1 | inactive |  | 
CN(C)CCN(C)CCN(C)C | inactive |  | 
CN(C)C(=O)NC1(c2ccccc2)CCN(CCC[C@]2(c3ccc(Cl)c(Cl)c3)CCCN(C(=O)c3ccccc3)C2)CC1 |  |  | 0.197% [at 23.6 µM]
C=C(C#N)C(=O)OCC | inactive |  | 
CC(=O)c1ccc(C(C)=O)cc1 | inactive |  | 
C#CC(C)N(C)C(=O)Nc1ccc(Cl)cc1 (stereo not given) | inactive |  | 
CN1N=C(C(N)=O)CCC1=O | inactive |  | 
OCCOCC#CCOCCO | inactive |  | 
CC(C)n1nc(-c2cc3cc(O)ccc3[nH]2)c2c(N)ncnc21 | inactive |  | 
CCn1cc(C(=O)O)c(=O)c2cc3c(cc21)OCO3 | inactive |  | 
C=CC(C)CCC=C(C)C (stereo not given) | inactive |  | 
CC(=O)CCCCn1c(=O)c2c(ncn2C)n(C)c1=O | inactive |  | 
O=C1c2ccccc2C(=O)N1CO | inactive |  | 
O=c1[nH]c2cc(C(F)(F)F)c(N3CCOCC3)cc2n(CP(=O)(O)O)c1=O | inactive |  | 
O=C1O[C@@H]2[C@@H](O)[C@H](O)O[C@@H]2[C@H]1O | inactive |  | 
CCCc1nc2c(C)cc(-c3nc4ccccc4n3C)cc2n1Cc1ccc(-c2ccccc2C(=O)O)cc1 | inactive |  | 

SMILES | Potency | outcome | activity change, negative = inhibition
OCCN1CCNCC1 | inactive |  | 
C[C@]12CC[C@@H]3c4ccc(O)cc4CC[C@H]3[C@@H]1C[C@@H](O)[C@@H]2O | inactive |  | 
OCCOCCOCCO | inactive |  | 
CN(C)c1ccc(O)c2c1C[C@H]1C[C@H]3[C@H](N(C)C)C(=O)C(C(N)=O)=C(O)[C@@]3(O)C(=O)C1=C2O | inactive |  | 
CCCCC(C=O)CC (stereo not given) | inactive |  | 
CCc1nn(C2CCCCC2)c2cc(C3(C#N)CCC(C(=O)O)CC3)ccc12 (stereo not given) | inactive |  | 
CCCc1c(OCCCCc2nn[nH]n2)ccc(C(C)=O)c1O | inactive |  | 
C=C(C)C(=O)OCCCCCCOC(=O)C(=C)C | inactive |  | 
Nc1cc(S(=O)(=O)O)cc2cc(S(=O)(=O)O)cc(O)c12 | inactive |  | 
O=c1cc[nH]c(=S)[nH]1 | inactive |  | 
CCN1CCN(C(=O)N[C@@H](C(=O)N[C@@H]2C(=O)N3[C@@H]2SC(C)(C)[C@H]3C(=O)O)c2ccccc2)C(=O)C1=O | inactive |  | 
O=C(O)CCC(=O)C(=O)O | inactive |  | 
CC(C)=NNC(N)=S | inactive |  | 
CC(C)[C@@H]1CC[C@@H](C)CC1=O | inactive |  | 
CCCCN(CCC(=O)OCC)C(C)=O | inactive |  | 
CCn1cc(C(=O)O)c(=O)c2cc(F)c(N3CCN(C)CC3)cc21 |  |  | -0.504% [at 23.6 µM]
CC(C)c1ccc2cc(C(C)C)ccc2c1 | inactive |  | 
CCCCC(CC)COP(=O)(O)OCC(CC)CCCC (stereo not given) | inactive |  | 
O=[N+]([O-])c1ccc2nc[nH]c2c1 | inactive |  | 
CCCCCCCCCCCCCCC | inactive |  | 
